Assay results from article PMC8222333, “AsCas12a ultra nuclease facilitates the rapid generation of therapeutic cell medicines”.

B1: GGCC (dsDNA)
DNA 1: GCTATCTAGTGCTCAGTACGCACTGGGCCAGGAAACTTCTGGCAGGACCAGGTCATGAGATCGGAAGAGCACACGTCTGAACTCCAGTCA
DNA 2: TGACTGGAGTTCAGACGTGTGCTCTTCCGATCTCATGACCTGGTCCTGCCAGAAGTTTCCTGGCCCAGTGCGTACTGAGCACTAGATAGC
RNA: AAUUUCUACUCUUGUAGAUAGGAAACUUCUGGCAGGACC
B2: GGTG (dsDNA)
DNA 1: GCTATCTAGTGCTCAGTACGCACTGGGTGAGGAAACTTCTGGCAGGACCAGGTCATGAGATCGGAAGAGCACACGTCTGAACTCCAGTCA
DNA 2: TGACTGGAGTTCAGACGTGTGCTCTTCCGATCTCATGACCTGGTCCTGCCAGAAGTTTCCTCACCCAGTGCGTACTGAGCACTAGATAGC
RNA: AAUUUCUACUCUUGUAGAUAGGAAACUUCUGGCAGGACC
B3: GGGC (dsDNA)
DNA 1: GCTATCTAGTGCTCAGTACGCACTGGGGCAGGAAACTTCTGGCAGGACCAGGTCATGAGATCGGAAGAGCACACGTCTGAACTCCAGTCA
DNA 2: TGACTGGAGTTCAGACGTGTGCTCTTCCGATCTCATGACCTGGTCCTGCCAGAAGTTTCCTGCCCCAGTGCGTACTGAGCACTAGATAGC
RNA: AAUUUCUACUCUUGUAGAUAGGAAACUUCUGGCAGGACC
B4: GGCT (dsDNA)
DNA 1: GCTATCTAGTGCTCAGTACGCACTGGGCTAGGAAACTTCTGGCAGGACCAGGTCATGAGATCGGAAGAGCACACGTCTGAACTCCAGTCA
DNA 2: TGACTGGAGTTCAGACGTGTGCTCTTCCGATCTCATGACCTGGTCCTGCCAGAAGTTTCCTAGCCCAGTGCGTACTGAGCACTAGATAGC
RNA: AAUUUCUACUCUUGUAGAUAGGAAACUUCUGGCAGGACC
B5: GTAG (dsDNA)
DNA 1: GCTATCTAGTGCTCAGTACGCACTGGTAGAGGAAACTTCTGGCAGGACCAGGTCATGAGATCGGAAGAGCACACGTCTGAACTCCAGTCA
DNA 2: TGACTGGAGTTCAGACGTGTGCTCTTCCGATCTCATGACCTGGTCCTGCCAGAAGTTTCCTCTACCAGTGCGTACTGAGCACTAGATAGC
RNA: AAUUUCUACUCUUGUAGAUAGGAAACUUCUGGCAGGACC
B6: GGGT (dsDNA)
DNA 1: GCTATCTAGTGCTCAGTACGCACTGGGGTAGGAAACTTCTGGCAGGACCAGGTCATGAGATCGGAAGAGCACACGTCTGAACTCCAGTCA
DNA 2: TGACTGGAGTTCAGACGTGTGCTCTTCCGATCTCATGACCTGGTCCTGCCAGAAGTTTCCTACCCCAGTGCGTACTGAGCACTAGATAGC
RNA: AAUUUCUACUCUUGUAGAUAGGAAACUUCUGGCAGGACC
B7: GTGG (dsDNA)
DNA 1: GCTATCTAGTGCTCAGTACGCACTGGTGGAGGAAACTTCTGGCAGGACCAGGTCATGAGATCGGAAGAGCACACGTCTGAACTCCAGTCA
DNA 2: TGACTGGAGTTCAGACGTGTGCTCTTCCGATCTCATGACCTGGTCCTGCCAGAAGTTTCCTCCACCAGTGCGTACTGAGCACTAGATAGC
RNA: AAUUUCUACUCUUGUAGAUAGGAAACUUCUGGCAGGACC
B8: GTCG (dsDNA)
DNA 1: GCTATCTAGTGCTCAGTACGCACTGGTCGAGGAAACTTCTGGCAGGACCAGGTCATGAGATCGGAAGAGCACACGTCTGAACTCCAGTCA
DNA 2: TGACTGGAGTTCAGACGTGTGCTCTTCCGATCTCATGACCTGGTCCTGCCAGAAGTTTCCTCGACCAGTGCGTACTGAGCACTAGATAGC
RNA: AAUUUCUACUCUUGUAGAUAGGAAACUUCUGGCAGGACC
B9: GTCC (dsDNA)
DNA 1: GCTATCTAGTGCTCAGTACGCACTGGTCCAGGAAACTTCTGGCAGGACCAGGTCATGAGATCGGAAGAGCACACGTCTGAACTCCAGTCA
DNA 2: TGACTGGAGTTCAGACGTGTGCTCTTCCGATCTCATGACCTGGTCCTGCCAGAAGTTTCCTGGACCAGTGCGTACTGAGCACTAGATAGC
RNA: AAUUUCUACUCUUGUAGAUAGGAAACUUCUGGCAGGACC

Legend:
Test in all cases: Spec-seq (native PAGE EMSA with sequencing of bound and unbound); 25 mM Tris-HCl pH 7.4, 150 mM KCl, 5 mM MgCl2, 10% glycerol, 1 mM DTT, 40 ng/uL salmon sperm DNA; 400 nM Cas12a, 480 nM crRNA, 50 nM library, 37 C 1 h; native PAGE at room temperature; high values mean tight binding
Details in all cases: protein: recombinant
dAsCas12a S542R = dAsCas12a S542R (Acidaminococcus sp., UniProt U2UMQ6 1-1307, S542R;D908A;E993A;D1235A)
d-enCas12a = d-enCas12a (Acidaminococcus sp., UniProt U2UMQ6 1-1307, E174R;S542R;K548R;D908A;E993A;D1235A)
d-enCas12a-Ultra = d-enCas12a-Ultra (Acidaminococcus sp., UniProt U2UMQ6 1-1307, E174R;S542R;K548R;M537R;F870L;D908A;E993A;D1235A)
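Note: relative affinity from the bound to unbound sequence frequency ratio in Spec-seq.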

Binder | binding signal (dAsCas12a S542R) [lnKA] | binding signal (d-enCas12a) [lnKA] | binding signal (d-enCas12a-Ultra) [lnKA]
B1 | -8.47 | -3.7 | -0.996
B2 | -8.15 | -4.86 | -1.95
B3 | -8.77 | -5.93 | -3.41
B4 | -8.78 | -5.68 | -2.87
B5 | -8.28 | -5.83 | -3.32
B6 | -8.85 | -5.77 | -3.46
B7 | -8.13 | -5.91 | -3.47
B8 | -6.96 | -4.39 | -1.21
B9 | -5.08 | -1.42 | -0.355
